The supplement of paper PMC10849652
About 8,800 targets were measured; listed, in parts, are those with a hit and a random draw of the rest. About 0.5% of all pairs of compound and target were hits. Unmarked numbers belong to inactive results.

Assays:
Experiment in all cases: log2 fold change, soluble protein after heating vs DMSO (PISA); higher = thermal stabilisation; K562 lysate, 10 uM; active = over 0.2 and 3.5 SD of the protein, either way, in both replicates (recomputed)
[1] = compound: NCC(=O)Nc1ccc(-n2nc(C(F)(F)F)cc2-c2ccc3c(ccc4ccccc43)c2)cc1
Procedure, shortened: (§1)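 K562 pellets were dounce-homogenised in PBS pH 7.4 containing 1 mM MgCl2, and the crude extract, at 1 mg/mL protein, was exposed to 10 μM compound for 30 min. Aliquots were heated for 3 min across 48°C-58°C, pooled, brought to 0.5% NP-40 at 4°C and spun at 21,000xg for 90 min, with the supernatant taken as soluble protein. TMTpro 16plex LC-MS/MS with equalised channel sums quantified that protein. Values are log-two fold changes in thermal stability relative to solvent controls, taken from duplicates.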

[2] = compound: O=C(CCCCCCC(=O)Nc1ccccc1)NO [vorinostat]
Procedure, shortened: as §1

[3] = compound: O=C(O)c1ccc2c(c1)nc(Nc1cccc(Cl)c1)c1ccncc12 [silmitasertib]
Procedure, shortened: as §1

[4] = compound: O=C1NC(=O)C(c2cnc3ccccn23)=C1c1cn2c3c(cc(F)cc13)CN(C(=O)N1CCCCC1)CC2
Procedure, shortened: as §1

[5] = compound: c1cn2cc(-c3ccc4cn[nH]c4c3)nc(Nc3ccc(N4CCOCC4)cc3)c2n1 [entospletinib]
Procedure, shortened: as §1

Sequence of UniProt P00519 (P00519 whole entry, looked up): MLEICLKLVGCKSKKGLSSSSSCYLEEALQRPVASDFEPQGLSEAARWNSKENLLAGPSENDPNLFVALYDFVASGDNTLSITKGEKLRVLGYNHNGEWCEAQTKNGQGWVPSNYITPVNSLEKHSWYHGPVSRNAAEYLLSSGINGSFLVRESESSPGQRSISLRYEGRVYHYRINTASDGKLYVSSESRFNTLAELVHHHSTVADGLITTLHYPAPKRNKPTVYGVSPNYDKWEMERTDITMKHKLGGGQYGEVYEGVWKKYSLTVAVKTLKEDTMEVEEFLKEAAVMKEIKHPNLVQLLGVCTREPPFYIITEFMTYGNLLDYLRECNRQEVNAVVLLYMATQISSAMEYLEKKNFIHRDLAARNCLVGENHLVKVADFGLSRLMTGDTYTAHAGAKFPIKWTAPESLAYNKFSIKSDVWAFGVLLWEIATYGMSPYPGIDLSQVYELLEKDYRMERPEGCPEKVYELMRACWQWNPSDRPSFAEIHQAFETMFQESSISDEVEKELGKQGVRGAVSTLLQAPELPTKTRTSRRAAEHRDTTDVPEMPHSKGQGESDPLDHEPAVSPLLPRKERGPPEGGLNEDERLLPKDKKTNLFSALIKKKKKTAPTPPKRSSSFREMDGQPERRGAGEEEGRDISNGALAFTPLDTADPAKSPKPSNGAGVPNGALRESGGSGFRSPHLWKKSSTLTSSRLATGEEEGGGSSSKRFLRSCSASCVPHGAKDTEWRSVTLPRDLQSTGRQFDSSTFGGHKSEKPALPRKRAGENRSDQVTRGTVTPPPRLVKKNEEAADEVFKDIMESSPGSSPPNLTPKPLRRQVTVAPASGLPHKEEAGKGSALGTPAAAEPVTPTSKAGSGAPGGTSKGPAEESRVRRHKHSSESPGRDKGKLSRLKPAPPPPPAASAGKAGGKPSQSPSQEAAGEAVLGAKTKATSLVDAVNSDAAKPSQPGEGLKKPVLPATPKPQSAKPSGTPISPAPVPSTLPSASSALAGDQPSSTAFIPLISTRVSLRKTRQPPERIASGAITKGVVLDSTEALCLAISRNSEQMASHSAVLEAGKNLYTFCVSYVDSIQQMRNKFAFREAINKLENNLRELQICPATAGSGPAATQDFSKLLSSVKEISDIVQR
Sequence of UniProt Q9NUQ8 (Q9NUQ8 whole entry, looked up): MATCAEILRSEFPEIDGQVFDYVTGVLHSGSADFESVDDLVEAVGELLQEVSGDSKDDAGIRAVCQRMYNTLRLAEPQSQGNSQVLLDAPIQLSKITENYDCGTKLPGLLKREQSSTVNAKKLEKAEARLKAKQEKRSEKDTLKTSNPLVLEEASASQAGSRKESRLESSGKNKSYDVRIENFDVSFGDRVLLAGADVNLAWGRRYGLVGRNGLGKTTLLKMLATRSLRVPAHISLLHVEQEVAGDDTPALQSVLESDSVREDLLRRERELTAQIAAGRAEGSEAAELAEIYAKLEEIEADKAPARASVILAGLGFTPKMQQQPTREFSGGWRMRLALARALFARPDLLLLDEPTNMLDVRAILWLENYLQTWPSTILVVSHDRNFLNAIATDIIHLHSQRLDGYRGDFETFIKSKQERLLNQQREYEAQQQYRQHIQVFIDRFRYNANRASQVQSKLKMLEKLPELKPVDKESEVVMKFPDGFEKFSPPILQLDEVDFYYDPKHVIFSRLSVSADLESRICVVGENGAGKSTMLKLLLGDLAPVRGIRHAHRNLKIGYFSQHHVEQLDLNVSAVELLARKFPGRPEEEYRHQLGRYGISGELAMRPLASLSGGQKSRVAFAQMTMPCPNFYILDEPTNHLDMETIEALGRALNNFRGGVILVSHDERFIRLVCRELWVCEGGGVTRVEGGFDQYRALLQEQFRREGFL
Sequence of UniProt Q96BM9 (Q96BM9 whole entry, looked up): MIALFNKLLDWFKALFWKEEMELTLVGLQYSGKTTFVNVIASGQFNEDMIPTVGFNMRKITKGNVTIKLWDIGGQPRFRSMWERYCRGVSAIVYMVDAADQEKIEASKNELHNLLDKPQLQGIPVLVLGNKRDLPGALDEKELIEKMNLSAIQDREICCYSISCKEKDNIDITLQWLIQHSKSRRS
Sequence of UniProt Q92974 (Q92974 whole entry, looked up): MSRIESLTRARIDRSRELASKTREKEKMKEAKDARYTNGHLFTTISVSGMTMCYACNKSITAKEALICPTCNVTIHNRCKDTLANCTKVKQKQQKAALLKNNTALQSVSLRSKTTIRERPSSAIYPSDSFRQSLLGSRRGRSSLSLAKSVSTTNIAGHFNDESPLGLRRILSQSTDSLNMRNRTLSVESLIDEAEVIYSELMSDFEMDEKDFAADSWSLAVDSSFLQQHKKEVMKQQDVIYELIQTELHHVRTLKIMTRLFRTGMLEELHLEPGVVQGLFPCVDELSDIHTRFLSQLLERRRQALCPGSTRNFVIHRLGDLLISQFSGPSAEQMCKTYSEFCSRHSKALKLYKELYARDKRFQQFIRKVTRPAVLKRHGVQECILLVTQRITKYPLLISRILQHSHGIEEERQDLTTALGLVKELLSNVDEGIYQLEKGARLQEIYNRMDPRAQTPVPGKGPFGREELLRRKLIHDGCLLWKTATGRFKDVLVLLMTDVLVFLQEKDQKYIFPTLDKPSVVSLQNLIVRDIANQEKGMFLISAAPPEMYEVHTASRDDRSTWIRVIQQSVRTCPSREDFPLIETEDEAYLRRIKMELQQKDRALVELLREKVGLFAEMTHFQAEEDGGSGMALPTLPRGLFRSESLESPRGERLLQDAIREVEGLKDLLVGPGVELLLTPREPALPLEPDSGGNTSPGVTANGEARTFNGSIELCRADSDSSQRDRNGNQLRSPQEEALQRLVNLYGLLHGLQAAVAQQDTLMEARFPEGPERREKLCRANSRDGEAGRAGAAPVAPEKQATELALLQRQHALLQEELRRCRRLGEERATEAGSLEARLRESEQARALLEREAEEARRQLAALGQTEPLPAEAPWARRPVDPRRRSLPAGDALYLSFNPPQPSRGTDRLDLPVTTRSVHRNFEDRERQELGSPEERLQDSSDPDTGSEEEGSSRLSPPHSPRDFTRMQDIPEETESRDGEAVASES
Sequence of UniProt Q9Y6B7 (Q9Y6B7 whole entry, looked up): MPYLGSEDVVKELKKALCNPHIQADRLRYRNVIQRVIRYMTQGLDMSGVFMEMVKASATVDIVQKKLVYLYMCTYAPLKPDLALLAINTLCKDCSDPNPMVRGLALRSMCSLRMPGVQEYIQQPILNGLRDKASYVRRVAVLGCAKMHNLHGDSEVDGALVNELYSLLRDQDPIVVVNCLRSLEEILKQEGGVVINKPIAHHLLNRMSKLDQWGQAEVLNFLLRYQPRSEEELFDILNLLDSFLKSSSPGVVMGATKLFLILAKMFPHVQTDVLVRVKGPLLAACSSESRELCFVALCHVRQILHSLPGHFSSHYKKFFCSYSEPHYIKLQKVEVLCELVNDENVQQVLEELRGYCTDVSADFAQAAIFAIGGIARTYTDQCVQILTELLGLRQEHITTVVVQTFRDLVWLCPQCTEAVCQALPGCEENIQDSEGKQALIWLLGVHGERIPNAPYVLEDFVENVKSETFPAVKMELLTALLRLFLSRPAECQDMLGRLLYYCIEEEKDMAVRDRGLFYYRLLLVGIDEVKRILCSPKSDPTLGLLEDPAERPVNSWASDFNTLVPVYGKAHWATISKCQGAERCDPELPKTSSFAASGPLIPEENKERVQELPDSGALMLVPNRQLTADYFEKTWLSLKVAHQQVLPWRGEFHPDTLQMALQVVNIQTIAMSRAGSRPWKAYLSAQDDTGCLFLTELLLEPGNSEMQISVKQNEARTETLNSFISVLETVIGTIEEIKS
Sequence of UniProt Q9NQW6 (Q9NQW6 whole entry, looked up): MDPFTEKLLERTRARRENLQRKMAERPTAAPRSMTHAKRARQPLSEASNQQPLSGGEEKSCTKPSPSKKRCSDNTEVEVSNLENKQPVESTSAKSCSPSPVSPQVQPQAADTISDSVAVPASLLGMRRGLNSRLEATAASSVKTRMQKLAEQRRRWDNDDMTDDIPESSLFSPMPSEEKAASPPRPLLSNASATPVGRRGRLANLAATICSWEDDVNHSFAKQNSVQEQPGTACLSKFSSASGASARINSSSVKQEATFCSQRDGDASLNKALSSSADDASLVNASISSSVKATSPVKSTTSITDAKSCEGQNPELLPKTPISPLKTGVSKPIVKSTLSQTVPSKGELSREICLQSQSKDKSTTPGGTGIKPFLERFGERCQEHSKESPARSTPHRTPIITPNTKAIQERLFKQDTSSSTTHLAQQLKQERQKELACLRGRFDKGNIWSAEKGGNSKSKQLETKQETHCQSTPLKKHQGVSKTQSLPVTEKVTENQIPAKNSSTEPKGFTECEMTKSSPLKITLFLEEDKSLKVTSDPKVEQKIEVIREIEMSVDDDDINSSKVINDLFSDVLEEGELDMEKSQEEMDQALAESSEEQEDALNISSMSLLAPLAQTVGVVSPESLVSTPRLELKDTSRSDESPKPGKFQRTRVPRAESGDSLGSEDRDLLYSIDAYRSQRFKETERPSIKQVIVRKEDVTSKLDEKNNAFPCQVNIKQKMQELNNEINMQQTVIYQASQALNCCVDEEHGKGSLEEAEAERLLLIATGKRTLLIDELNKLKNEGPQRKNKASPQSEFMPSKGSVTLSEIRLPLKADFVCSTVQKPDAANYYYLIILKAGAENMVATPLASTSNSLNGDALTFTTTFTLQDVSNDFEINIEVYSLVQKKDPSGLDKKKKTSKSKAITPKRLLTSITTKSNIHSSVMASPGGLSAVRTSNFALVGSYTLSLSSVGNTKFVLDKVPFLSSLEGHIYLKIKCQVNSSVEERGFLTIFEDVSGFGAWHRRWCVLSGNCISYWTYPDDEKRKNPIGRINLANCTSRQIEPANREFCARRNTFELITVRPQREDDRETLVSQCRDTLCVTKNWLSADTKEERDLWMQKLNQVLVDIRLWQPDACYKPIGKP
Sequence of UniProt Q9NXU5 (Q9NXU5 whole entry, looked up): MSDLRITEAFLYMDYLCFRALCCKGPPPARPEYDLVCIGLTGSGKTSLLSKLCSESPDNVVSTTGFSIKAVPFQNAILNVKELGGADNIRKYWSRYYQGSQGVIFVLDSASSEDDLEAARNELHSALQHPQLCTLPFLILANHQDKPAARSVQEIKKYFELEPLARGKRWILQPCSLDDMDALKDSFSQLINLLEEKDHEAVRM

AHCYL1 (UniProt O43865) was tested, and the log2 fold change [1] was 0.021, the log2 fold change [2] was -0.287 (active) and the log2 fold change [3] was -0.021. The log2 fold change [4] was 0.045 and the log2 fold change [5] was -0.03.

AKT1 (UniProt P31749) was tested, and the log2 fold change [1] was -0.051, the log2 fold change [2] was -0.192 and the log2 fold change [3] was -0.012. For the same target, the log2 fold change [4] was -0.024 and the log2 fold change [5] was -0.005.

For ABCF3 (UniProt Q9NUQ8), the log2 fold change [1] was 0.026, the log2 fold change [2] was -0.439 (active) and the log2 fold change [3] was 0.033. It also gave a log2 fold change [4] of -0.004 and a log2 fold change [5] of -0.013.

Work on ARL15 (UniProt Q9NXU5) yielded a log2 fold change [1] of 0.007, a log2 fold change [2] of -0.109 and a log2 fold change [3] of 0.016. For the same target, the log2 fold change [4] was -0.029 and the log2 fold change [5] was 0.014.

For ARHGEF2 (UniProt Q92974), the log2 fold change [1] was 0.042, the log2 fold change [2] was -0.248 (active) and the log2 fold change [3] was -0.029. It also gave a log2 fold change [4] of 0.007 and a log2 fold change [5] of 0.

Work on AIFM2 (UniProt Q9BRQ8) yielded a log2 fold change [1] of -0.014, a log2 fold change [2] of -0.261 and a log2 fold change [3] of -0.015. The log2 fold change [4] was 0.188 and the log2 fold change [5] was 0.003.

For ADD1 isoform 3 (UniProt P35611), the log2 fold change [1] was -0.024, the log2 fold change [2] was 0.048 and the log2 fold change [3] was -0.012. The log2 fold change [4] was -0.022 and the log2 fold change [5] was -0.014.

ABL1 isoform 2 (UniProt P00519) was tested, and the log2 fold change [1] was -0.003, the log2 fold change [2] was -0.328 (active) and the log2 fold change [3] was -0.019. The log2 fold change [4] was -0.042 and the log2 fold change [5] was -0.008.

With AP4B1 (UniProt Q9Y6B7) the log2 fold change [1] was 0.08, the log2 fold change [2] was -0.286 (active) and the log2 fold change [3] was 0.037. The log2 fold change [4] was -0.051 and the log2 fold change [5] was 0.022.

In the case of ABHD12 isoform 2 (UniProt Q8N2K0), the log2 fold change [1] was -0.003, the log2 fold change [2] was 0.392 (active) and the log2 fold change [3] was -0.026. For the same target, the log2 fold change [4] was -0.023 and the log2 fold change [5] was -0.023.

Work on ARFGAP1 (UniProt Q8N6T3) yielded a log2 fold change [1] of 0.063, a log2 fold change [2] of 0.253 and a log2 fold change [3] of -0.066. It also gave a log2 fold change [4] of -0.12 and a log2 fold change [5] of 0.038.

With ANKRD52 (UniProt Q8NB46) the log2 fold change [1] was -0.043, the log2 fold change [2] was -0.491 (active) and the log2 fold change [3] was 0.063. The log2 fold change [4] was -0.023 and the log2 fold change [5] was -0.057.

AKAP11 (UniProt Q9UKA4) gave a log2 fold change [1] of -0.066, a log2 fold change [2] of -0.164 and a log2 fold change [3] of 0.019. The log2 fold change [4] was -0.057 and the log2 fold change [5] was 0.015.

For ANXA2 isoform 2 (UniProt P07355), the log2 fold change [1] was -0.015, the log2 fold change [2] was 0.023 and the log2 fold change [3] was -0.015. It also gave a log2 fold change [4] of 0.003 and a log2 fold change [5] of 0.016.

With ANLN (UniProt Q9NQW6) the log2 fold change [1] was 0.018, the log2 fold change [2] was -0.656 (active) and the log2 fold change [3] was -0.011. The log2 fold change [4] was -0.009 and the log2 fold change [5] was 0.

For ARAF (UniProt P10398), the log2 fold change [1] was -0.072, the log2 fold change [2] was -0.487 (active) and the log2 fold change [3] was -0.023. For the same target, the log2 fold change [4] was 0.019 and the log2 fold change [5] was -0.011.

In the case of ACBD6 (UniProt Q9BR61), the log2 fold change [1] was -0.009, the log2 fold change [2] was -0.298 (active) and the log2 fold change [3] was 0.003. It also gave a log2 fold change [4] of 0.028 and a log2 fold change [5] of -0.028.

In the case of AMPD3 isoform 4 (UniProt Q01432), the log2 fold change [1] was -0.038, the log2 fold change [2] was 0.256 (active) and the log2 fold change [3] was -0.005. It also gave a log2 fold change [4] of -0.021 and a log2 fold change [5] of 0.018.

ARL8A (UniProt Q96BM9) showed a log2 fold change [1] of 0.192, a log2 fold change [2] of 0.234 and a log2 fold change [3] of -0.024. It also gave a log2 fold change [4] of -0.03 and a log2 fold change [5] of 0.002.

Target AGO4 (UniProt Q9HCK5) has a log2 fold change [1] of -0.007, a log2 fold change [2] of 0.09 and a log2 fold change [3] of -0.018. The log2 fold change [4] was -0.006 and the log2 fold change [5] was -0.013.

For APEX1 (UniProt P27695), the log2 fold change [1] was 0.007, the log2 fold change [2] was -0.15 and the log2 fold change [3] was 0.026. It also gave a log2 fold change [4] of -0.001 and a log2 fold change [5] of -0.002.

ACAT1 (UniProt P24752) was tested, and the log2 fold change [1] was 0.011, the log2 fold change [2] was -1.05 (active) and the log2 fold change [3] was -0.037. It also gave a log2 fold change [4] of -0.014 and a log2 fold change [5] of 0.018.

In the case of AKR1C3 (UniProt P42330), the log2 fold change [1] was -0.009, the log2 fold change [2] was 0.546 (active) and the log2 fold change [3] was 0.044. For the same target, the log2 fold change [4] was 0.009 and the log2 fold change [5] was 0.059.

For APAF1 (UniProt O14727), the log2 fold change [1] was 0.021, the log2 fold change [2] was -0.292 (active) and the log2 fold change [3] was 0.032. It also gave a log2 fold change [4] of 0.057 and a log2 fold change [5] of 0.032.
